Source: PubChem BioAssay
PP1 inh = PP1-alpha (human) inhibition in PP5 counter-screen | P62136 | purified PP1alpha, OMFP fluorescence | inhibition, % at 6.7 µM | 320,000 compounds, 0.9% hits;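 active = inhibition above the mean inhibition of all tested compounds plus 3 SD, computed separately for each screening campaign, cut at about 15% in these data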
PREPL inhibitor = human PREPL enzyme inhibition | Q4J6C6 | recombinant PREPL, fluorescence polarization activity-based probe | inhibition, % at 5.96 µM | 320,000 compounds, 0.68% hits | AID 2751; in the data active = inhibition above about 43%;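 note: 0% = enzyme with DMSO and 100% = wells lacking enzyme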
Target sequence (Q4J6C6 whole entry, looked up): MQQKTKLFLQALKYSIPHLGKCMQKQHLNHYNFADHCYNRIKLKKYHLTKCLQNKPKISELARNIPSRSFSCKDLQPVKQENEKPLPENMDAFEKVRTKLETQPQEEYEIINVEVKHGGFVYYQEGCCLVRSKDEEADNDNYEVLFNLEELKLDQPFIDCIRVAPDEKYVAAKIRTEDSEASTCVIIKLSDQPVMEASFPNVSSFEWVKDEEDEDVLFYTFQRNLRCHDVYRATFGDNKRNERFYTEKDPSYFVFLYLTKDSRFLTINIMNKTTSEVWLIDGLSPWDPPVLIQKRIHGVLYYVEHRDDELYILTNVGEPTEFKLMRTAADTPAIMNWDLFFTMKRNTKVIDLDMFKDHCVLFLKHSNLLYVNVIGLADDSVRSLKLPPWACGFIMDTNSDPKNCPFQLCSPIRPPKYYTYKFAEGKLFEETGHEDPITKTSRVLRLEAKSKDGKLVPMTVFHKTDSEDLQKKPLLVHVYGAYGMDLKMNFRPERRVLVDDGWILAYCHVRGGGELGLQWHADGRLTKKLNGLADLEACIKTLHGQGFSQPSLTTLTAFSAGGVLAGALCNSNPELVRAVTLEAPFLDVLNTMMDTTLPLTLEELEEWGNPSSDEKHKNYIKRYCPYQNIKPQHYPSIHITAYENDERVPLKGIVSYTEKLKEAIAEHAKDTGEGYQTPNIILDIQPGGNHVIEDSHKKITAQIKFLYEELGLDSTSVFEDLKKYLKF
Rpn11 inh = blocks the human proteasome subunit Rpn11 | O00487 | human 26S proteasome, Ub4-pepOG fluorescence polarization; 20S core pre-blocked with epoxomicin | inhibition, % at 20 µM | 360,000 compounds, 0.59% hits | AID 588493;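 active = inhibition at 20 µM, scaled to each plate's controls, above about 33%, limit read from the data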
NadD block = blocks S. aureus nicotinate mononucleotide adenylyltransferase; 360,000 compounds, 0.78% hits; purified NadD enzyme, colorimetric absorbance read-out; inhibition, % at 20 µM; AID 602399; in the data active = inhibition above about 26%
PP5 primary = PP5 (human) phosphatase inhibition | 320,000 compounds, 0.18% hits | inhibition, % at 6.7 µM | purified PP5c, OMFP substrate fluorescence | AID 1987 | P53041;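 active = inhibition above the campaign's mean inhibition across all tested compounds plus 3 SD, cut at about 9.5% in these data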;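 note: 0% = DMSO only and 100% = 100 µM cantharidin control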
Rpn11 inh conf = Rpn11 inhibition confirmation, single concentration; inhibition, % at 20 µM; purified human 26S proteasome, Ub4-pepOG fluorescence polarization; proteasome pretreated with epoxomicin; AID 602318; shares compounds with Rpn11 inh; 1,900 compounds, 29% hits
MMP-2 inh = blocks human MMP-2, flagging nonselective RPN11 hits; 1,900 compounds, 4% hits; shares compounds with Rpn11 inh; recombinant MMP-2, FRET peptide cleavage fluorescence; AID 602330; inhibition, % at 20 µM;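 note: human MMP-2 activated beforehand with APMA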
Thrombin FP = thrombin (bovine) inhibition counter-screen; inhibition, % at 20 µM; bovine thrombin cleavage of Ub4-pepOG, fluorescence polarization; 1,900 compounds, 13% hits; shares compounds with Rpn11 inh;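 active = mean inhibition at least 40% at 20 µM, or signal 3 deviations below plate average, so some actives read negative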;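 note: plate controls were thrombin with DMSO for no effect and buffer wells lacking thrombin for full effect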
Numbers without * were called inactive; i = inactive; · = no result given; + = active, no number. Rows were chosen to be rich in hits. Some 2.4% of all compounds tested hit in one or more screens of this group. Cut-off read from the data, not from the text of the source, unless noted: active = inhibition above about 40%; inactive = the rest.

SMILES	PP1 inh	PREPL inhibitor	Rpn11 inh	NadD block	PP5 primary	Rpn11 inh conf	MMP-2 inh	Thrombin FP
Clc1ccc(C2Nc3ccccc3-n3cccc32)cc1 (stereo not drawn)	-2	-2	54*	-1	0	13	9	-9
CC(Sc1nc(C(F)(F)F)nc2ccccc12)C(=O)NC1CCCC1 (stereo not drawn)	·	·	-16	-2	·	·	·	·
N#C/C(=C\c1c(N2CCN(c3ccccc3)CC2)nc2ccccn2c1=O)C(N)=O	·	·	7	-4	·	·	·	·
Cc1cccn2c(=O)nc(SCC(=O)NCc3ccc4c(c3)OCO4)nc12	2	-2	3	-2	2	·	·	·
Cc1noc(C)c1C(=O)OC(C)C(=O)c1ccc(C(C)(C)C)cc1 (stereo not drawn)	·	·	-2	0	·	·	·	·
CC(C)(C)C1CCc2onc(C(=O)Nc3ccc4c(c3)OCO4)c2C1 (stereo not drawn)	-3	-3	7	-8	-1	·	·	·
Cc1ccc(OCc2nn3c(-c4ccco4)nnc3s2)cc1	2	10	-4	5	-1	·	·	·
CCN(CC(=O)Nc1c(F)cccc1F)C(=O)CCc1nc2sc3c(c2c(=O)[nH]1)CCCC3	2	24	68*	7	1	64*	-3	41*
CC(=O)c1ccc(NC(=O)c2ccc(COc3ccccc3[N+](=O)[O-])o2)cc1	3	-22	49*	-6	-1	7	-3	-29
COc1ccc(C2C(C#N)=C(N)Oc3cc(C)n(Cc4ccco4)c(=O)c32)cc1 (stereo not drawn)	-2	-4	46*	7	-3	23	-23	6
CN(C(=O)C1CCN(S(=O)(=O)c2ccccc2)CC1)c1c(N)n(Cc2ccccc2)c(=O)[nH]c1=O	-5	13	-3	4	0	·	·	·
COc1ccc(/C=N/NC(=O)c2nnn(-c3nonc3N)c2-c2cccs2)cc1OC	-3	17	66*	10	5	21	-26	-16
CC(=O)c1sc(NC(=O)CCCOc2ccc(Cl)cc2)nc1C	9	-4	77*	-7	-2	12	14	-9
CCOC(=O)N1CCN(C(=O)/C=C/c2ccc(C(C)(C)C)cc2)CC1	0	26	-7	-4	0	·	·	·
COc1ccccc1N1CCN(C(C)C(=O)Nc2ccc(S(=O)(=O)N3CCOCC3)cc2)CC1 (stereo not drawn)	-12	12	-5	-7	4	·	·	·
COC(=O)c1sc2nc(CN3CCN(c4cccc(C(F)(F)F)c4)CC3)[nH]c(=O)c2c1C	-1	7	62*	10	-1	13	-17	18
CC(C(=O)NC1CCCC1)N(C(=O)c1ccc(-c2ccccc2)[nH]1)c1ccccc1F (stereo not drawn)	6	11	6	10	6	·	·	·
CCCC(NC(=O)C(C)Sc1nnnn1C1CC1)c1ccccc1 (stereo not drawn)	1	6	-5	-5	2	·	·	·
N#C/C(=C\c1ccccc1C(=O)O)c1nc2ccccc2[nH]1	-3	34	4	1	2	·	·	·
Cc1ccc(NC(=O)CN2C(=O)N/C(=C\c3ccco3)C2=O)cc1	·	13	46*	3	·	-9	-7	-11
Cc1ccc(/C=C2\C(=N)N3N=C(CC(=O)N4CCOCC4)SC3=NC2=O)o1	-3	1	-5	12	-2	·	·	·
CCCCn1c(N)c(N(CCC(C)C)C(=O)C2CCCN(C(=O)c3ccc(Cl)cc3)C2)c(=O)[nH]c1=O (stereo not drawn)	-5	11	-2	1	0	·	·	·
COc1ccc([C@H]2CC(=O)C=C(c3cc(C=O)ccc3OC)C2)cc1	5	3	-4	-2	1	·	·	·
CCCc1nc2sc3c(c2c(=O)[nH]1)CCCC3	3	32	4	-4	0	·	·	·
CCCc1cc(=O)oc2cc(OCC(=O)Nc3ccc(S(N)(=O)=O)cc3)ccc12	1	-12	+	7	-2	6	67*	-10
SMILES	PP1 inh	PREPL inhibitor	Rpn11 inh	NadD block	PP5 primary	Rpn11 inh conf	MMP-2 inh	Thrombin FP
Nc1nonc1-n1nnc(C(=O)N/N=C\c2cccc(Cl)c2)c1CN1CCOCC1	-1	11	1	-1	3	·	·	·
Cc1ccc(S(=O)(=O)N2CCCC2C(=O)Nc2nc3ccccc3s2)cc1 (stereo not drawn)	-4	-3	31*	-3	-1	-14	0	-19
CC1CCCC(NC(=O)CCS(=O)(=O)c2cc3c(cc2Cl)NC(=O)CO3)C1C (stereo not drawn)	0	8	44*	3	0	-11	-7	-16
N#Cc1ccc(-c2cccnc2)nc1SCC(=O)Nc1sc2c(c1C#N)CCC2	7	-30	48*	14	2	26	9	20
CCOC(=O)c1c(N)sc(C(=O)OCCOC)c1C	-1	-4	-5	5	2	·	·	·
CCc1c(Cl)nc(N)nc1Nc1ccccc1C	·	·	76*	1	·	-31	-14	-19
O=C1Nc2ccccc2Nc2ccc([N+](=O)[O-])cc21	-1	10	-2	-2	3	·	·	·
Cc1cc(-c2csc(NC(=O)c3cccc(S(=O)(=O)N(C)C)c3)n2)c(C)n1-c1ccccc1	9	5	37*	49*	0	9	21	-6
O=C(CSc1ccc(Cl)cc1)Nc1ccc(N2CCN(C(=O)c3ccc(Cl)cc3)CC2)cc1	-2	33	1	15	0	·	·	·
CCOc1ccccc1C(=O)NCC(=O)NNC(=O)c1cccc(S(=O)(=O)Nc2ccc(OC)cc2)c1	-3	-5	3	-4	-4	·	·	·
NNC(=O)COc1ccc(F)cc1	-2	0	46*	3	-1	1	-25	0
CCOC(=O)c1nc2cc3n(c(CC(C)C)c-2c1C)CC(C)=C3C	4	13	56*	4	1	18	6	14
CCC(=O)N1CCc2cc(S(=O)(=O)N3CCc4ccccc4C3)ccc21	3	8	56*	-1	2	8	6	11
COc1cc2c(cc1OC)C(C)N(CC(=O)Nc1ccc(S(=O)(=O)N3CCCC3)cc1)CC2 (stereo not drawn)	-2	-5	53*	0	3	-8	-20	-9
Cn1c(=O)oc2cc(S(=O)(=O)N3CCN(c4ccc(F)cc4)CC3)ccc21	-4	-14	44*	5	-2	14	6	-5
COc1cccc(C(=O)Nc2nnc(-c3ccc(Cl)cc3)o2)c1	15	-5	-5	9	2	·	·	·
Cc1nc(SCc2nc3ccccc3[nH]2)c2oc3cc(Br)ccc3c2n1	·	-19	83*	25	·	45*	5	43*
CCc1nc2oc3ccccc3c(=O)c2c(=O)n1-c1ccc(C)cc1	-1	9	68*	-2	-2	47*	-18	22
CCc1nnc(NS(=O)(=O)c2ccc(NC(=S)NC(=O)/C=C/c3ccccc3)cc2)s1	10	-8	11	20	4	·	·	·
